Results published in the supplement of paper PMC10732440.
± gives the standard deviation of the averaged measurements.

Tested on: Caenorhabditis elegans N2 infected with Nematocida parisii ERTm1
Test: progeny production relative to DMSO uninfected control; higher = more progeny despite microsporidia infection (inhibition of infection with low host toxicity)
Conditions: infection time 6 days; 40 µM
Protocol: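 Bleach-synchronised C. elegans N2 L1 larvae (100 per well) were grown in 96-well plates in K-medium with 5x E. coli OP50 and 15,000 N. parisii spores/uL, plus Pandemic Response Box compound at 100 uM or 40 uM (1% DMSO), for 6 days at 21 C with shaking. Worms were stained with Rose Bengal, scanned on a flatbed scanner and counted with WorMachine. Progeny production is given as % of the DMSO uninfected control (triplicate wells), so higher values mean the compound restores progeny despite infection.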

| Structure (SMILES) | progeny production [%] |
| --- | --- |
| COc1cc(C(C)(C)CCCC(C)C)cc(OC)c1OC | 5.3 ± 1.8 |
| C[N+]1(C)CCCC(OC(=O)C(O)(c2ccccc2)c2ccccc2)C1 (centres undefined) | 12.7 ± 11 |
| COc1ccccc1CN[C@H]1C2CCN(CC2)[C@H]1C(c1ccccc1)c1ccccc1 | 8.71 ± 4.8 |
| CCN1CCN(Cc2nc3ccc([N+](=O)[O-])cc3c(=O)n2-c2ccccc2F)CC1 | 6.53 ± 2.2 |
| CN1C(=O)C(c2ccccc2)C(=O)N(c2ccccc2)c2cc(C(F)(F)F)ccc21 (centres undefined) | 3.86 ± 0.4 |
| Nc1c(C(=O)NCc2ccco2)c2nc3ccccc3nc2n1CCN1CCCCC1 | 6.14 ± 2.6 |
| CC(C)Oc1cccc(NC(=O)c2ccccc2C(F)(F)F)c1 | 3.26 ± 1 |
| O=C(NC12CC3CC(CC(C3)C1)C2)c1cc2ccccc2[nH]1 | 6.55 ± 3.2 |
| CCCCc1ccc(C(=O)O)nc1 | 3.89 ± 0.63 |
| C[C@@]1(O)[C@H](O)[C@@H](CO)O[C@H]1n1ccc2c(N)ncnc21 | 7.31 ± 1.5 |
| NC1(C(=O)O)CCP(=O)(O)CC1 (centres undefined) | 2.95 ± 1.1 |
| COC(=O)Nc1nc2ccccc2[nH]1 | 9.55 ± 1.4 |

Same assay, conditions: infection time 6 days; 100 µM

| Structure (SMILES) | progeny production [%] |
| --- | --- |
| COc1cc(C(C)(C)CCCC(C)C)cc(OC)c1OC | 12.1 ± 4.9 |
| C[N+]1(C)CCCC(OC(=O)C(O)(c2ccccc2)c2ccccc2)C1 (centres undefined) | 4.14 ± 1.8 |
| COc1ccccc1CN[C@H]1C2CCN(CC2)[C@H]1C(c1ccccc1)c1ccccc1 | 16.1 ± 5.7 |
| CCN1CCN(Cc2nc3ccc([N+](=O)[O-])cc3c(=O)n2-c2ccccc2F)CC1 | 16.4 ± 6.8 |
| CN1C(=O)C(c2ccccc2)C(=O)N(c2ccccc2)c2cc(C(F)(F)F)ccc21 (centres undefined) | 8.44 ± 2 |
| Nc1c(C(=O)NCc2ccco2)c2nc3ccccc3nc2n1CCN1CCCCC1 | 8.06 ± 4 |
| CC(C)Oc1cccc(NC(=O)c2ccccc2C(F)(F)F)c1 | 18.9 ± 12 |
| O=C(NC12CC3CC(CC(C3)C1)C2)c1cc2ccccc2[nH]1 | 5.96 ± 4 |
| CCCCc1ccc(C(=O)O)nc1 | 18.3 ± 10 |
| C[C@@]1(O)[C@H](O)[C@@H](CO)O[C@H]1n1ccc2c(N)ncnc21 | 15.4 ± 2 |
| NC1(C(=O)O)CCP(=O)(O)CC1 (centres undefined) | 16.6 ± 16 |
| COC(=O)Nc1nc2ccccc2[nH]1 | 19.7 ± 17 |
